Screens from PubChem.
SARS PLpro yeast-1: blocks SARS-CoV papain-like protease in a yeast assay | S. cerevisiae expressing SARS-CoV PLpro, growth rescue | Potency, µM (titrated, usually from 32.9 µM), inactives show at the top dose activity, positive = growth rescue, usual class: activators | 330,000 tested, 0.19% active; calls by dose curve; further: potency means the concentration at half of the fitted maximal effect; 0% is about no effect; nearly all actives have a fitted effect of over 55% in size
AMA1-RON2 inh: AMA1-RON2 (P. falciparum) interaction inhibition | AlphaScreen AMA1-biotinylated RON2 peptide binding | 360,000 tested, 0.2% active | Potency, µM (doses to about 58.2 µM), for inactives: top-dose activity change, negative = inhibition, most hits filed as inhibitors | AID 720542;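 further: potency means the concentration at half of the fitted maximal effect; 0% = vehicle wells and -100% = peptide control; nearly all actives have a fitted effect of over 45% in size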
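AMA1 (3D7) with his tag at 25 nM final met compounds first, then biotinylated RON2 peptide at 25 nM; detection used donor plus acceptor beads, 10 µg/mL apiece, read by AlphaScreen after 30 min at room temperature.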
Pf growth 96h: inhibits malaria parasite growth, 96 h; P. falciparum luciferase reporter growth, 96 h; Potency, µM (highest dose often 28.7 µM), without a hit: top-dose activity change, negative = inhibition, most hits filed as inhibitors; 320,000 tested, 6.9% active; AID 504834; further: potency means the concentration at half of the fitted maximal effect; on the % scale 0 is the no-effect control and ±100 the full control effect
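Erythrocytes infected with luciferase-expressing P. falciparum were dispensed at 2% hematocrit and 0.05% parasitemia (final), then incubated with compounds 96 hours at 37 C in 5% CO2. Luminescence after detection reagent addition reported growth.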
Pf growth 48h: inhibits P. falciparum growth in the first generation, 48 h. AID 504832. Potency, µM (doses to about 28.7 µM), without a hit: at the top dose activity change, negative = inhibition, actives largely listed as inhibitors. P. falciparum luciferase growth in erythrocytes, 48 h. 310,000 tested, 5.9% active; further: potency means the concentration at half of the fitted maximal effect; on the % scale 0 is the no-effect control and ±100 the full control effect
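Luminescence readout; reporter = integrated firefly luciferase in P. falciparum. RBC culture at 2% hematocrit, 0.1% parasitemia final, 37 C/5% CO2; decreased signal taken as growth inhibition.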
SARS PLpro yeast-2: Validates SARS-CoV PLpro inhibitor hits in yeast | 1,000 tested, 19% active | calls only | shares compounds with SARS PLpro yeast-1 | yeast expressing SARS-CoV PLpro, growth phenotype rescue; call rule not given here
The depositor's hits bear a star; i = inactive; ? = inconclusive; nt = not tested or not shown; + = active, no number; [ ] = another dose, or the depositor's remark. In the library only some 9.4% were active in any assay of this set; here they are far more common. Unless noted, the call rests on the fitted dose curve; in most records, active means well fitted curve in the direction sought with a large enough effect; inconclusive means small, poorly fitted or top-dose-only effect, or another doubt; inactive means no such curve, though single readings can be large; an effect the other way counts as inactive or inconclusive.

SMILES	SARS PLpro yeast-1	AMA1-RON2 inh	Pf growth 96h	Pf growth 48h	SARS PLpro yeast-2
COc1cc(NC(=O)c2ccco2)c(OC)cc1NC(=O)Nc1ccccc1Cl	2%	-5%	?	?	nt
Cc1ncc(C23CC4CC(CC(C4)C2)C3)[nH]1	13µM*	12%	39%	-16%	i
COc1ccccc1NC(c1cccnc1)c1ccc2cccnc2c1O (stereo unspecified)	4.5µM*	-51%	?	?	?
CCCC[C@@H]1C=C(C(=O)O)[C@H](c2ccc(C#N)cc2)N1S(=O)(=O)c1ccc(C)cc1	-1%	-3%	nt	nt	nt
O=C(Nc1ccccn1)c1ccc(=O)[nH]n1	-6%	24%	nt	1%	nt
COCCN(CCOC)C(=O)c1ccc(NS(=O)(=O)c2ccc3c(c2)OCCO3)cc1	1%	8%	-6%	5%	nt
CC1CC(C)(C)N(C(=O)NC2CCCCC2)c2ccccc21 (stereo unspecified)	-22%	-18%	0%	16%	nt
CCC(=O)c1c[nH]c(C(=O)NCc2ccccc2OC)c1	-1%	3%	6%	-1%	nt
Cc1[nH]c(=S)sc1Cc1ccc(F)cc1	10µM*	22%[11.6 µM]	9%	-8%	i
O=C(O)CCCNc1cc(N2CCC3(CC2)OCCO3)c2noc3c2c1C(=O)c1ccccc1-3	-3%	nt	-24%	?	nt
Cc1cc(C(=O)OCC(=O)N2CC(=O)Nc3ccccc32)c(C)n1-c1ccc(F)cc1	4µM*	8%	2.6µM*	4.7µM*	?
COc1ccc(NC(=O)COC(=O)/C=C/c2cccs2)c(OC)c1	-12%	-5%	?	-19%	nt
COc1ccc2oc(C(=O)OCC(=O)N(C)CC(=O)Nc3ccc(F)cc3)c(C)c2c1	?	-11%	-2%	10%	i
Cc1cccc(NC(=S)Nc2c(C)n(C)n(-c3ccccc3)c2=O)c1C	15%	-6%	57%	2%	nt
COc1ccc(Cn2c(O)c(/C=N/NC(=O)c3ccccc3)c(=O)[nH]c2=O)cc1	10µM*	47%	-28%	12%	i
Cc1ccc2oc3ccccc3c(=O)c2c1	nt	9%	nt	nt	nt
Cc1nccn1CCCN1C(=O)CNC1=S	4.5µM*	16%	5%	-5%	i
COc1cccc(CN(C)C(=O)CC2C(=O)NCCN2C2Cc3ccccc3C2)c1 (stereo unspecified)	nt	-4%	-12%	1%	i
O=C(N/N=C/c1c(O)n(CCc2ccccc2)c(=O)[nH]c1=O)c1ccccc1O	2.2µM*	65%	-11%	1%	?
O=C(N/N=C\c1coc2ccccc2c1=O)c1ccco1	0%	6%	65%	68%	nt
CCN1CCc2c(sc(NC(=O)Nc3ccc(Cl)c(Cl)c3)c2C(N)=O)C1	?	15%	27%	12µM*	i
COc1ccc(C(=O)NC(=S)NNC(=O)c2cnccn2)cc1OC	4µM*	23%	?	-15%	?
COc1ccc(S(=O)(=O)N(C)c2ccc(C(=O)N3CCOCC3)cc2)cc1OC	-3%	1%	-4%	3%	nt
Cc1ccc(OCCC(=O)N(Cc2ccccc2)c2c(N)n(Cc3ccccc3)c(=O)[nH]c2=O)cc1	-1%	-4%	-5%	?	nt
O=C(O)c1cc(C2CC2)nn1-c1ccccc1	?	2%	35%	nt	i
SMILES	SARS PLpro yeast-1	AMA1-RON2 inh	Pf growth 96h	Pf growth 48h	SARS PLpro yeast-2
COc1cc(OC)cc(C(=O)NC(=S)NNC(=O)c2cnccn2)c1	nt	20%	?	-23%	i
CC(C)c1cccc(O)c(=O)c1	?	82%	3.3µM*	2.9µM*	i
CCC1(C)Cc2ccccc2-c2nc(NCCO)n(-c3ccccc3)c(=O)c21 (stereo unspecified)	8%	1%	?	-8%	nt
C#CC(CC)(CC)NC(=O)c1ccc(Br)s1	-1%	-5%	?	-10%	nt
O=C(NC(c1ccc(Cl)cc1)c1cc(Cl)c2cccnc2c1O)c1cccnc1 (stereo unspecified)	2.5µM*	106%	46%	1.2µM*	i
CNC(=O)Oc1ccc2ncccc2c1	14µM*	-4%[11.6 µM]	-5%	-13%	+
O=C(COC(=O)/C=C/c1cccs1)Nc1nc(-c2ccccc2)cs1	14µM*	9%	?	-18%	+
Cc1ccc(S(=O)(=O)N2CC(O)CC2C(=O)OCc2nc3sc(C)c(C)c3c(=O)[nH]2)cc1 (stereo unspecified)	?	18%	13µM*	12µM*	i
O=C(O)C12C3CCC(O3)C1(C(=O)O)C1CCC2O1 (stereo unspecified)	nt	-3%	nt	nt	nt
CN(CCNC(=O)Cn1c(=O)sc2ccccc21)Cc1ccccc1	?	-1%	4.7µM*	nt	i
CCCCCC(=O)N/N=C(\C)c1ccc(N2CCCCC2)cc1	14µM*	27%	?	0%	i
O=C(CN(Cc1ccccc1Cl)C(=O)CCC(=O)Nc1nccs1)NCC1CCCO1 (stereo unspecified)	3%	-11%	?	7%	nt
O=S(=O)(Nc1ccc(N=Nc2ccccc2)cc1)c1ccccc1	-12%	-19%	-9%	36%	nt
O=S(=O)(c1ccc(OCC(O)CN2CCN(c3ccccc3)CC2)cc1)N1CCOCC1 (stereo unspecified)	?	21%	6%[5.75 µM]	-14%	i
Cc1cc(/C=C(\C#N)C(=O)NC2CCCCCC2)c(C)[nH]1	13µM*	-1%[2.32 µM]	197%	36%	i
COc1ccc(Cn2c(O)c(/C=N/NC(=O)c3ccccc3O)c(=O)[nH]c2=O)cc1	10µM*	66%	5%	-2%	i
CCOc1ccc(OCCC(=O)N(CCCOC)c2c(N)n(Cc3ccccc3)c(=O)[nH]c2=O)cc1	?	-10%	0%	?	i
O=C(NCc1ccc2c(c1)OCO2)c1ccc(N2CCCCCC2)c([N+](=O)[O-])c1	-11%	-30%	?	-12%	nt
O=C(N/N=C/c1c(O)n(Cc2ccccc2)c(=O)[nH]c1=O)c1ccccc1O	10µM*	35%	?	12%	i
Cc1c(NC(=O)CSc2ccc(Cl)cc2)cccc1-c1nc2ncccc2o1	?	0%	?	-5%	?
Cc1c(C)c2c(C)[nH]nc2oc1=O	?	1%	?	3%	i
COCCNc1cc(C)c(C#N)c2nc3ccccc3n12	9%	13%	nt	?	nt
O=C(N/N=C/c1c(O)n(Cc2ccc(F)cc2)c(=O)[nH]c1=O)c1ccccc1O	11µM*	75%	?	12%	i
CCCCN(C(=O)CSc1nnc(-c2ccc(OC)cc2)n1CC)c1c(N)n(Cc2ccccc2)c(=O)[nH]c1=O	?	-5%	?	1%	i
COc1ccc(Cl)cc1NS(=O)(=O)c1cn(C)nc1C	?	10%	17%	2%	i
O=C1NC(=O)c2cc([N+](=O)[O-])cc3cccc1c23	nt	7%	17%	3%	nt
O=c1[nH]cc(O)c(=O)[nH]1	5%	12%	16%	10%	nt
COc1ccc(C(NC(C)=O)c2cc(Cl)c3cccnc3c2O)cc1 (stereo unspecified)	10µM*	14%	?	?	i
